Assay results: PubChem BioAssay (NCATS)
Inconclusive results are not listed. A number with no mark means an inactive call. The source made the active and inactive calls. Calls come from the whole dose curve; as a rule, active = well fitted inhibition curve with a large enough effect; inconclusive = small, poorly fitted or top-dose-only effect; inactive = no such curve, though single readings can be large or run the other way.
% is set by controls: 0 for no effect and ±100 for the full control effect; potency is the fitted concentration of half-maximal effect.

What follows are molecules tested on Zika virus NS2B-NS3 protease (unlinked complex) (assay: Primary screen GU Rhodamine qHTS for Zika virus inhibitors: Unlinked NS2B-NS3 protease assay (AID 1347159; note: nearly all actives have a fitted effect of over 60% in size)). Settings: Recombinant ZIKV NS2B-NS3 protease, Rhodamine110 substrate fluorescence; series mostly up to 107 µM; activity change, negative = inhibition: at the top concentration.
Method in brief: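 Noncovalent NS2B hydrophilic domain/NS3 protease complex (25 nM final) in 10 mM Tris-HCl pH 8.0, 0.01% Tween 20, preincubated 15 min with compounds (up to 114 microM), then 1.5 microM Rhodamine110 substrate. Fluorescence change over 15 min fitted to 4-parameter Hill.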
`CNC(=O)c1c(F)cccc1Nc1nc(Nc2cc3c(cc2OC)CCN3C(=O)CN(C)C)nc2[nH]ccc12` was tested, and the “activity change, negative = inhibition” value was 69.2%. In the case of `CCn1cc(-c2ccnc3[nH]c(-c4cccc(CN(C)C)c4)cc23)c(-c2ccc(NC(=O)N(C)C)cc2)n1`, the “activity change, negative = inhibition” value was 91.1% [at 57.1 µM]. In the case of `CNC(=O)CN1CCC(Oc2cc3c(Nc4cccc(Cl)c4F)ncnc3cc2OC)CC1`, the “activity change, negative = inhibition” value was 2.73%. In the case of `Cc1nc(Nc2n[nH]c3c2CN(C(=O)N[C@H](CN(C)C)c2ccccc2)C3(C)C)c2sccc2n1`, the “activity change, negative = inhibition” value was -30.3%. For `COc1cccc(-c2ccc(NC(=O)C3=C(C(=O)O)CCC3)c(F)c2)c1`, the Potency was 17.8 µM (active). With `COc1ccc(-c2cc3c(C)nc(N)nc3n(C3CCC(OCCO)CC3)c2=O)cn1` (stereo not drawn) the “activity change, negative = inhibition” value was 11.5%. In the case of `CCn1nnc2c(N3CCOCC3)nc(-c3ccc(NC(=O)Nc4ccc(C(=O)N5CCN(C)CC5)cc4)cc3)nc21`, the “activity change, negative = inhibition” value was 0.53%. In the case of `C=CCn1c(=O)c2cnc(Nc3ccc(N4CCN(C)CC4)cc3)nc2n1-c1cccc(C(C)(C)O)n1`, the “activity change, negative = inhibition” value was 23.4%.
